# In the supplement of paper PMC6518042:
# Unmarked numbers belong to inactive results.
# System: Pectobacterium parmentieri SCC3193
# Experiment: DuctApe activity index (growth/respiration on compound as sole nutrient source, blank-subtracted) (activity index (0-3)); higher = stronger utilization of the compound, active = 3 or more
# Description: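 Biolog Phenotype Microarray plates PM1, PM2A (carbon), PM3 (nitrogen) and PM4 (phosphorus/sulfur) inoculated with P. parmentieri SCC3193 in M9-C minimal salts medium with Biolog dye A, and read in the OmniLog for 46 h. Each well was tested in triplicate and the experiment was run twice. DuctApe computed a blank-subtracted activity index (AV, 0-3) from the mean curves; growth is positive at AV >= 3 and negative at AV <= 2.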
# [1] = nutrient role (plate category): phosphate & sulphur
# [2] = nutrient role (plate category): nitrogen
# [3] = nutrient role (plate category): carbon
smiles,measurement,setting,value
Nc1nc2c(ncn2[C@@H]2O[C@H](CO)[C@@H](OP(=O)(O)O)[C@H]2O)c(=O)[nH]1 [Guanosine 3`-Monophosphate],DuctApe activity index,[1],2
NC(=O)NC(N)=O [Biuret],DuctApe activity index,[2],0
NC=O [Formamide],DuctApe activity index,[2],0
Nc1ncnc2c1ncn2[C@H]1C[C@H](O)[C@@H](CO)O1 [2`-Deoxyadenosine],DuctApe activity index,[3],1
C[C@H](CCC(=O)NCCS(=O)(=O)O)[C@H]1CC[C@H]2[C@@H]3[C@H](O)C[C@@H]4C[C@H](O)CC[C@]4(C)[C@H]3C[C@H](O)[C@]12C [Taurocholic acid],DuctApe activity index,[1],2
OC[C@H]1O[C@H](O[C@H]2O[C@H](CO)[C@@H](O)[C@H](O)[C@H]2O)[C@H](O)[C@@H](O)[C@@H]1O [D-Trehalose],DuctApe activity index,[3],3 (active)
Nc1nc2c(ncn2[C@@H]2O[C@H](CO)[C@@H](O)[C@H]2OP(=O)(O)O)c(=O)[nH]1 [Guanosine 2`-Monophosphate],DuctApe activity index,[1],2
O=C[C@H](O)[C@@H](O)[C@H](O)[C@H](O)CO[C@@H]1O[C@H](CO)[C@@H](O)[C@H](O)[C@H]1O [Gentiobiose],DuctApe activity index,[3],3 (active)
C[C@@H](O)CC(=O)O [b-Hydroxybutyric acid],DuctApe activity index,[3],0
N[C@@H](Cc1ccc(OP(=O)(O)O)cc1)C(=O)O [O-Phospho-L-Tyrosine],DuctApe activity index,[1],2
O=C(O)COP(=O)(O)O [Phospho-Glycolic acid],DuctApe activity index,[1],1
O=S(=O)(O)O [Sulfate],DuctApe activity index,[1],1
CC(=O)C(=O)O [Pyruvic acid],DuctApe activity index,[3],3 (active)
N[C@@H](CCC(=O)N[C@@H](CS)C(=O)NCC(=O)O)C(=O)O [Glutathione],DuctApe activity index,[1],1
CO[C@H]1O[C@H](CO)[C@H](O)[C@H](O)[C@H]1O [a-Methyl-D-Galactoside],DuctApe activity index,[3],3 (active)
O=S1(=O)CCCC1 [Tetramethylene Sulfone],DuctApe activity index,[1],0
NCCS [Cysteamine],DuctApe activity index,[1],1
NCCO [2-Aminoethanol],DuctApe activity index,[3],0
OCC(O)CO [Glycerol],DuctApe activity index,[3],3 (active)
OCC(O)C(O)C(O)CO (configuration not stated) [Adonitol],DuctApe activity index,[3],1
"O=C1O[C@H](CO)[C@@H](O)[C@H]1O [D-Ribono-1,4-Lactone]",DuctApe activity index,[3],0
O=C(O)c1ccccc1O [2-Hydroxybenzoic acid],DuctApe activity index,[3],0
OC[C@H]1O[C@@H](O[C@H]2[C@H](O)[C@@H](O)[C@H](O[C@H]3[C@H](O)[C@H](O)[C@H](O[C@@H]4[C@H](O)[C@H](O)[C@H](O)O[C@@H]4CO)O[C@@H]3CO)O[C@@H]2CO)[C@@H](O)[C@@H](O)[C@@H]1O [Mannan],DuctApe activity index,[3],0
CCCCCC(=O)O [Caproic acid],DuctApe activity index,[3],0
Nc1ncnc2c1ncn2[C@@H]1O[C@H](CO)[C@@H](OP(=O)(O)O)[C@H]1O [Adenosine 3`-Monophosphate],DuctApe activity index,[1],2
O=C(O)[C@@H](O)[C@@H](O)[C@H](O)[C@@H](O)C(=O)O [D-Saccharic acid],DuctApe activity index,[3],3 (active)
OC[C@H]1O[C@H](O[C@H]2[C@H](O)[C@@H](O)[C@H](O)O[C@@H]2CO)[C@H](O)[C@@H](O)[C@@H]1O [Maltose],DuctApe activity index,[3],1
O=S(O)(O)=S [Thiosulfate],DuctApe activity index,[1],0
OC[C@H]1O[C@@H](O[C@H]2[C@H](O)[C@@H](O)[C@@H](O)O[C@@H]2CO)[C@H](O)[C@@H](O)[C@H]1O [a-D-Lactose],DuctApe activity index,[3],3 (active)
O=P(O)(O)OC[C@H]1OC(O)C[C@@H](O)[C@@H]1O (stereo partly drawn) [2-Deoxy-D-Glucose 6-Phosphate],DuctApe activity index,[1],1
OC[C@H]1O[C@@H](O[C@@H]2[C@@H](CO)OC(O)(CO)[C@H]2O)[C@H](O)[C@@H](O)[C@H]1O (mixture of isomers) [Lactulose],DuctApe activity index,[3],3 (active)
O=C1O[C@H]([C@@H](O)CO)[C@@H](O)[C@@H]1O [L-Galactonic acid-g-Lactone],DuctApe activity index,[3],3 (active)
NCC(=O)N1CCC[C@H]1C(=O)O,DuctApe activity index,[3],0
NCCS(=O)(=O)O [Taurine],DuctApe activity index,[1],1
OC[C@H]1OC(O)[C@H](O)[C@@H](O)[C@@H]1O (stereo partly drawn) [a-D-Glucose],DuctApe activity index,[3],3 (active)
OC[C@H]1O[C@H](OC[C@H]2O[C@H](O[C@H]3[C@H](O)[C@@H](O)[C@@H](O)O[C@@H]3CO)[C@H](O)[C@@H](O)[C@@H]2O[C@H]2O[C@H](CO)[C@@H](O)[C@H](O)[C@H]2O)[C@H](O)[C@@H](O)[C@@H]1O [Glycogen],DuctApe activity index,[3],0
N[C@@H](CS(=O)O)C(=O)O [L-Cysteine Sulfinic acid],DuctApe activity index,[1],0
